Results reported in PubChem BioAssay (EPA / NIEHS).
Records with an inconclusive call do not appear. Active and inactive are the calls of the source. Rule for the calls, unless noted: active = hit-call score of the fitted dose curve at least 0.9, where 1 is the maximum; inconclusive = response in the unintended direction; inactive = score below 0.9.

How the values were obtained:
PGR (gene 5241) [1] = target: PGR (gene 5241) (UniProt P06401); experiment: TOX21_PR_BLA_Followup_Antagonist_ratio: Tox21 HEK293 Progesterone Receptor (PR) Antagonism Beta-lactamase Follow-Up Assay, Ratio (AID 2283934);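 note: PR-UAS-bla HEK293T cells stimulated with 1 nM R5020 agonist for 16 hr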
Chain of PGR (gene 5241) (P06401 whole entry, looked up): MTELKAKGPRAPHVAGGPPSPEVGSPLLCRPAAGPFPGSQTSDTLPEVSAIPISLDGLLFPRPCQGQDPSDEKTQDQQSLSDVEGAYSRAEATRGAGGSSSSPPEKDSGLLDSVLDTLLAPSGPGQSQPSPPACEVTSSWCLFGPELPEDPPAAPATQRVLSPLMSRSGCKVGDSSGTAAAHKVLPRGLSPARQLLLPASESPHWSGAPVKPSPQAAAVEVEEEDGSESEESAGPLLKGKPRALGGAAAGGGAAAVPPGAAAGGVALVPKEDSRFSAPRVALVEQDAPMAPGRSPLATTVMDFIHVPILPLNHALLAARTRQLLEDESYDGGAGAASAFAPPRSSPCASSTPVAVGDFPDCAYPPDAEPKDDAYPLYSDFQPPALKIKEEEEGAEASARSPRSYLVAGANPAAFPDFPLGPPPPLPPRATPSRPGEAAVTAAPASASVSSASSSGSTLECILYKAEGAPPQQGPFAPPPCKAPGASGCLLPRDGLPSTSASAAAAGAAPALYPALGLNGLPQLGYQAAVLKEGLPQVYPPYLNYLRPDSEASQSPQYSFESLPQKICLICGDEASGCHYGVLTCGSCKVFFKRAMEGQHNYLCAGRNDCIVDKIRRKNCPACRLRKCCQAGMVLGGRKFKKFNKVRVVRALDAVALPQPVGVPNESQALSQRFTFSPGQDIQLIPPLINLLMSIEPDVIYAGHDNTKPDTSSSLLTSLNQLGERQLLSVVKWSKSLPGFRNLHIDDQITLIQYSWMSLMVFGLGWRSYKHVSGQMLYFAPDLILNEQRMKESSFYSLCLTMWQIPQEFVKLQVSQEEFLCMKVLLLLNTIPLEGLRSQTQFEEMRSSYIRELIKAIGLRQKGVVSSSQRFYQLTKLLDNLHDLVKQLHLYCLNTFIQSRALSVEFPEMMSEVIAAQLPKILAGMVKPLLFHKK
Summary of the method: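 Cells are plated, rested 6 hr, then dosed with test compound in DMSO and challenged with 1 nM promegestone. After 16 hr incubation, substrate loading for 2 h at room temperature precedes fluorescence reading; viability is measured in the same wells.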

[2] = TOX21_PR_BLA_Followup_Agonist_viability: Viability Assessment in the Tox21 HEK293 Progesterone Receptor (PR) Agonism Beta-lactamase Follow-Up Assay (AID 2283935);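 note: signal loss means lower viability so actives are cytotoxic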
Summary of the method: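 Cells were plated in medium with 2% charcoal-stripped FBS and rested 6 hr. Compounds in DMSO were then added for 16 hr at 37C, followed by the FRET substrate step and CellTiter-Glo luminescence after 30 min.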

PGR (gene 5241) [3] = target: PGR (gene 5241) (UniProt P06401); experiment: TOX21_PR_LUC_Followup_Antagonist: Tox21 HEK293 Progesterone Receptor (PR) Antagonism Luciferase Follow-Up Assay (AID 2283938);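 note: curve fitted upward as signal gain over DMSO baseline despite antagonist label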
Summary of the method: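 Luminescence from ONE-Glo was measured 30 min after reagent addition, following 16 h exposure of HEK293-PR-A-luc cells (3,000/well, plated 5 h earlier) to DMSO-dissolved compounds at 37C; DMSO served as baseline.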

[4] = TOX21_PR_LUC_Followup_Agonist_viability: Viability Assessment in the Tox21 HEK293 Progesterone Receptor (PR) Agonism Luciferase Follow-Up Assay (AID 2283941);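 note: loss of signal means cytotoxicity so actives lower viability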
Summary of the method: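 Multiplexed viability endpoint of the PR agonist luciferase follow-up: HEK293-PR-A-luc cells treated 16 h at 37C, with viability scored as decrease in CellTiter-Glo ATP signal.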

[5] = target: Nucleoli Translocation, AR (gene 367) (UniProt P10275); experiment: UPITT_HCI_U2OS_AR_TIF2_Nucleoli_Antagonist: University of Pittsburgh U2OS Androgen Receptor-Transcriptional Intermediary Factor 2 (AR-TIF2) Antagonism High Content Imaging Assay for Nucleoli Translocation (AID 2283997)
Chain of Nucleoli Translocation, AR (gene 367) (P10275 whole entry, looked up, the tested form may be a part): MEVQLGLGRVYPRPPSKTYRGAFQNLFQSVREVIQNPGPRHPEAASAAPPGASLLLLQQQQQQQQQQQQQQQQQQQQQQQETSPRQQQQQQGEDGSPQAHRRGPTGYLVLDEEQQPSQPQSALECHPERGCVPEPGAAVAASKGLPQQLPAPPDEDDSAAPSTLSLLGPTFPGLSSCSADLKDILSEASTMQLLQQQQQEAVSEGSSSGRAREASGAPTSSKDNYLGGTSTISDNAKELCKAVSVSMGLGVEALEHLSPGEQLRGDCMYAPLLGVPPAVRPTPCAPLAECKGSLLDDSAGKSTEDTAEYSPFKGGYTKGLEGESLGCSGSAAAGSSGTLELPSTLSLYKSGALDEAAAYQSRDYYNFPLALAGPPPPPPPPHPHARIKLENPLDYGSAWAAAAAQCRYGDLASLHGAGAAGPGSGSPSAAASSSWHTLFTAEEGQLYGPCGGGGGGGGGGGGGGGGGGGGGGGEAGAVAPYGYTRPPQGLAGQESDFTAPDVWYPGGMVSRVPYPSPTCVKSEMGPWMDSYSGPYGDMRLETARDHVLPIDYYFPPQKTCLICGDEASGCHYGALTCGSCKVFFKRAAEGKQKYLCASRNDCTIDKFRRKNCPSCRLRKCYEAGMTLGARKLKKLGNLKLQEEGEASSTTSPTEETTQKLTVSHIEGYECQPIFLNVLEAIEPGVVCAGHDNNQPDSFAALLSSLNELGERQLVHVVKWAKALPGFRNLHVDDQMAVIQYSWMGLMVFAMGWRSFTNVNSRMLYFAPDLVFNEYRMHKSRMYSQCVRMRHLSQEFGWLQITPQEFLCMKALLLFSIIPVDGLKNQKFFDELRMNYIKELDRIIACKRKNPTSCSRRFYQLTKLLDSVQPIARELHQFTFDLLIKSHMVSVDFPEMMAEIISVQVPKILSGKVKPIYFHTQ
Summary of the method: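 Compounds are added at 20 uM final concentration in 0.2% DMSO to U2OS cells carrying AR-RFP and TIF2-GFP fusions. Nucleolar AR-RFP fluorescence is then quantified by automated imaging. Antagonism is fitted positively against DHT baseline.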

[6] = target: Nucleoli Translocation, AR (gene 367) (UniProt P10275); experiment: UPITT_HCI_U2OS_AR_TIF2_Nucleoli_Agonist: University of Pittsburgh U2OS Androgen Receptor-Transcriptional Intermediary Factor 2 (AR-TIF2) Agonism High Content Imaging Assay for Nucleoli Translocation (AID 2283998)
Summary of the method: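 Nucleolar translocation of AR-RFP, with TIF2-GFP coexpressed in human osteosarcoma U2OS, imaged by high-content fluorescence. Compounds tested singly at 20 uM final, confirmed in triplicate, then titrated 0.195–50 uM final; gain-of-signal relative to DMSO.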

[7] = target: Ratio of Nucleoli Translocation and Cytoplasm, AR (gene 367) (UniProt P10275); experiment: UPITT_HCI_U2OS_AR_TIF2_Nucleoli_Cytoplasm_Ratio_Antagonist: University of Pittsburgh U2OS Androgen Receptor-Transcriptional Intermediary Factor 2 (AR-TIF2) Antagonism High Content Imaging Assay for Ratio of Nucleoli Translocation and Cytoplasm (AID 2283999);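 note: antagonists lower the DHT-driven ratio of nucleolar to cytoplasmic red signal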
Chain of Ratio of Nucleoli Translocation and Cytoplasm, AR (gene 367) (P10275 whole entry, looked up): as the sequence (P10275 whole entry, looked up, the tested form may be a part) above
Summary of the method: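 Compounds were added to U2OS cells carrying red-fluorescent AR and green-fluorescent TIF2, first at 20 uM, with hits confirmed in triplicate and titrated from 0.195 to 50 uM. Nucleolar versus cytoplasmic AR-RFP fluorescence was then quantified by imaging, with analysis relative to DHT.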

[8] = target: Ratio of Nucleoli Translocation and Cytoplasm, AR (gene 367) (UniProt P10275); experiment: UPITT_HCI_U2OS_AR_TIF2_Nucleoli_Cytoplasm_Ratio_Agonist: University of Pittsburgh U2OS Androgen Receptor-Transcriptional Intermediary Factor 2 (AR-TIF2) Agonism High Content Imaging Assay for Ratio of Nucleoli Translocation and Cytoplasm (AID 2284000);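 note: hits raise the red nucleolar to cytoplasm ratio above vehicle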
Summary of the method: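 Human osteosarcoma U2OS line, AR-RFP plus TIF2-GFP; compounds 0.195–50 uM final, 0.5% DMSO. Readout: nucleolar/cytoplasmic RFP ratio by HCI, positive direction vs DMSO baseline.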

[9] = CCTE_Mundy_HCI_Cortical_Synap_Neur_Matur_NeuronCount: CCTE's Synaptogenesis and Neurite Maturation Assay in rat cortical cells for Neuron Count, Mundy Lab (AID 2284242);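 for AC50: neuron number from Hoechst nuclei and MAP2 staining by high-content imaging; hits reduce neuron count versus DMSO baseline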
Summary of the method: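 Cortical cells from rat are plated, treated with AraC at DIV 5, and exposed to test chemicals with a media change at DIV 7. At DIV 12 they are fixed and immunostained (MAP2, synaptophysin), and imaged neuron counts are compared against DMSO controls.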

[10] = CCTE_Shafer_MEA_acute_firing_rate_mean: CCTE's Neural Acute Assay for Mean Firing Rate, Shafer Lab (AID 2284009; active = hit-call score of the fitted dose curve at least 0.9, where 1 is the maximum; inactive = score below 0.9;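 note: analyzed for loss of signal so actives lower firing rate relative to DMSO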)
Summary of the method: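 Rat cortical neuron cultures matured to DIV 13 or 15, equilibrated 20 min at 37 C, then recorded 40 min for baseline. Compound (0.03-40 uM) added and a further 40 min recorded; percent change in mean firing rate calculated per well.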

[11] = CCTE_Shafer_MEA_acute_burst_number: CCTE's Neural Acute Assay for Single-Electrode Bursts, Shafer Lab (AID 2284013; active = hit-call score of the fitted dose curve at least 0.9, where 1 is the maximum; inactive = score below 0.9)
Summary of the method: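 Percent change in single-electrode burst number per well, from 40-min recordings taken before and after adding compound (0.03-40 uM) to primary rat cortical neurons on MEA plates at DIV 13 or 15, 37 C.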

[12] = CCTE_Shafer_MEA_acute_burst_duration_mean: CCTE's Neural Acute Assay for Mean Burst Duration, Shafer Lab (AID 2284014; active = hit-call score of the fitted dose curve at least 0.9, where 1 is the maximum; inactive = score below 0.9;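 note: hits are decreases in mean burst duration relative to DMSO controls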)
Summary of the method: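 Rat cortical cultures, DIV 13/15; 40 min baseline, then 40 min with compound (0.03-40 uM), 37 C. Spikes: 300-5000 Hz band-pass, 8x rms threshold. Read-out: % change in mean single-electrode burst duration, DMSO-referenced, loss direction.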

[13] = CCTE_Shafer_MEA_acute_interburst_interval_mean: CCTE's Neural Acute Assay for Mean Interburst Interval, Shafer Lab (AID 2284016; active = hit-call score of the fitted dose curve at least 0.9, where 1 is the maximum; inactive = score below 0.9;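 note: percent change of mean interburst interval versus each well's own pre-dose baseline; curves fitted for decrease in interburst interval relative to DMSO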)
Summary of the method: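 MEA recording of spontaneous network bursting in primary rat cortical cultures; mean interburst interval was compared before and after a 40-min compound exposure (0.03-40 uM) and expressed as percent change, relative to DMSO.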

[14] = CCTE_Shafer_MEA_acute_burst_percentage_mean: CCTE's Neural Acute Assay for Percentage of Spikes in a Burst, Shafer Lab (AID 2284017; active = hit-call score of the fitted dose curve at least 0.9, where 1 is the maximum; inactive = score below 0.9;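 for AC50: curve fitted for loss of signal so potency reflects decreased burst percentage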)
Summary of the method: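 Compounds were tested at 0.03-40 uM on primary rat cortical neuron networks grown over microelectrodes, with at least three wells per compound. Spontaneous firing was recorded for 40 min before and 40 min after dosing, and the change in burst percentage was computed per well.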

[15] = CCTE_Shafer_MEA_acute_burst_percentage_std: CCTE's Neural Acute Assay for Standard Deviation of Burst Percentage, Shafer Lab (AID 2284018; active = hit-call score of the fitted dose curve at least 0.9, where 1 is the maximum; inactive = score below 0.9;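 note: fitted in the negative direction so actives lower burst percentage SD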)
Summary of the method: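 Rat primary cortical neurons on 48-well MEAs, DIV 13 or 15, 37 C. 40-min baseline then 40-min recording with compound (0.03-40 uM); well-level SD of per-electrode burst spike percentage, expressed as percent change from baseline.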

[16] = CCTE_Shafer_MEA_acute_per_network_burst_spike_number_mean: CCTE's Neural Acute Assay for Average Number of Spikes in a Network Burst, Shafer Lab (AID 2284019; active = hit-call score of the fitted dose curve at least 0.9, where 1 is the maximum; inactive = score below 0.9;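 for AC50: curve fitted for loss of signal so actives reduce spikes per network burst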)
Summary of the method: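 Rat cortical cultures, DIV 13/15; spike threshold 8x rms noise, 300-5000 Hz band-pass, 12.5 kHz sampling; wells need >/= 10 active electrodes. Compound 0.03-40 uM, 40 min, 37 C; % change vs own baseline, DMSO negative control.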

[17] = CCTE_Shafer_MEA_acute_per_network_burst_spike_number_std: CCTE's Neural Acute Assay for Standard Deviation of Number of Spikes in a Network Burst, Shafer Lab (AID 2284020; active = hit-call score of the fitted dose curve at least 0.9, where 1 is the maximum; inactive = score below 0.9;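 note: fitted for decrease in spike-number SD versus DMSO so actives lower it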)
Summary of the method: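 Rat cortical cultures, DIV 13/15, 37 C; 20-min stabilisation, 40-min baseline, compound 0.03-40 uM, 40-min re-record. Spikes detected at 8x rms noise (300-5000 Hz band-pass). Readout: % change from baseline in per-burst spike-number SD.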

[18] = CCTE_Shafer_MEA_acute_network_burst_percentage: CCTE's Neural Acute Assay for Percentage of Network Bursts, Shafer Lab (AID 2284022; active = hit-call score of the fitted dose curve at least 0.9, where 1 is the maximum; inactive = score below 0.9;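 note: curves fitted for loss so actives lower network burst percentage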)
Summary of the method: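 Network burst percentage (spikes in network bursts divided by total spikes) recorded at 37 C over 40 min baseline and 40 min after compound, 0.03-40 uM, in rat cortical cultures at DIV 13 or 15. Analysed as percent change from baseline versus DMSO.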

[19] = CCTE_Shafer_MEA_acute_cross_correlation_area: CCTE's Neural Acute Assay for Area of Cross Correlation, Shafer Lab (AID 2284024; active = hit-call score of the fitted dose curve at least 0.9, where 1 is the maximum; inactive = score below 0.9;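 note: area under pooled inter-electrode spike cross-correlation near zero lag as percent change from own baseline; curves fitted for loss of cross-correlation area so actives lower synchrony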)
Summary of the method: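 Percent change in well-wide cross-correlation area (window around zero lag) between 40 min baseline and 40 min post-compound recordings, 37 C; rat cortical cultures on MEA at DIV 13 or 15, dosed 0.03-40 uM, wells needing >/= 10 active electrodes.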

[20] = CCTE_Shafer_MEA_acute_cross_correlation_HWHM: CCTE's Neural Acute Assay for Cross Correlation at Half Width at Half Maximum, Shafer Lab (AID 2284026; active = hit-call score of the fitted dose curve at least 0.9, where 1 is the maximum; inactive = score below 0.9;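 note: percent change per well from pre-dose baseline in spike cross-correlogram half width; hits are a decrease in cross-correlogram half width relative to DMSO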)
Summary of the method: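 Per-well percent change in cross-correlogram half width at half maximum, derived from 40-min recordings before and after compound (0.03-40 uM) at 37 C. Cultures were rat cortical neurons, DIV 13 or 15, with adaptive spike detection at 8x rms.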

For `Nc1ccc(Cl)cc1C(=O)c1ccccc1F`, the AC50 (PGR (gene 5241) [1]) was 17300 nM (active), the outcome [2] was “inactive” and the outcome (PGR (gene 5241) [3]) was “inactive”. For the same compound, the outcome [4] was “inactive”.
For `C[n+]1ccc(-c2cc[n+](C)cc2)cc1`, the outcome [5] was “inactive”, the outcome [6] was “inactive” and the outcome [7] was “inactive”. The outcome [8] was “inactive” and the AC50 [9] was 763 nM (active).
In the case of `CCC(=O)O[C@@H]1C=C2CCC3C(CCC4(C)C3CC[C@@H]4OC(=O)CC)C2CC1` (stereo partly specified), the outcome (PGR (gene 5241) [1]) is reported as “inactive”, the outcome [2] is reported as “inactive” and the outcome (PGR (gene 5241) [3]) is reported as “inactive”. For the same compound, the outcome [4] was “inactive”.
In the case of `O=S1OC[C@@H]2[C@H](CO1)[C@]1(Cl)C(Cl)=C(Cl)[C@]2(Cl)C1(Cl)Cl` (stereo partly specified), the outcome [5] is reported as “inactive”, the outcome [6] is reported as “inactive” and the outcome [7] is reported as “inactive”. For the same compound, the outcome [8] was “inactive”.
With `CC1(C)[C@@H](C=C(Cl)Cl)[C@@H]1C(=O)O[C@@H](C#N)c1ccc(F)c(Oc2ccccc2)c1` the AC50 [10] was 2970 nM (active), the outcome [11] was “inactive” and the outcome [12] was “inactive”. For the same compound, the AC50 [13] was 2350 nM (active), the AC50 [14] was 1950 nM (active) and the AC50 [15] was 7770 nM (active). The AC50 [16] was 1280 nM (active), the AC50 [17] was 534 nM (active) and the AC50 [18] was 1320 nM (active). The AC50 [19] was 208 nM (active) and the outcome [20] was “inactive”.
In the case of `C#CCN(C)[C@H](C)Cc1ccccc1`, the outcome [10] is reported as “inactive”, the outcome [11] is reported as “inactive” and the AC50 [12] is reported as 8860 nM (active). For the same compound, the AC50 [13] was 15000 nM (active), the outcome [14] was “inactive” and the outcome [15] was “inactive”. The outcome [16] was “inactive”, the outcome [17] was “inactive” and the outcome [18] was “inactive”. For the same compound, the outcome [19] was “inactive”, the outcome [20] was “inactive” and the outcome [9] was “inactive”.
In the case of `O=C1CN=C(c2ccccc2)c2cc(Cl)ccc2N1CC1CC1`, the AC50 (PGR (gene 5241) [1]) is reported as 23000 nM (active), the outcome [2] is reported as “inactive” and the outcome (PGR (gene 5241) [3]) is reported as “inactive”. The outcome [4] was “inactive”.
With `COP(=S)(OC)SCC(=O)N(C)C=O` the outcome [5] was “inactive”, the outcome [6] was “inactive” and the outcome [7] was “inactive”. The outcome [8] was “inactive”.
In the case of `C[C@H](N)Cc1ccccc1`, the AC50 [9] is reported as 43.6 nM (active).
With `O.O.O.O.O.[Cd+2].[Cd+2].[Cl-].[Cl-].[Cl-].[Cl-]` the AC50 [9] was 1240 nM (active).
For `CCOP(=O)(Oc1cnc(C(C)(C)C)nc1)OC(C)C` (stereo unspecified), the outcome [9] was “inactive”.
With `[CH3][Sn]([CH3])[CH3]` the AC50 [9] was 1670 nM (active).
In the case of `CC1(C)[C@H](C=C(Cl)Cl)[C@H]1C(=O)OCc1c(F)c(F)cc(F)c1F`, the AC50 [9] is reported as 8940 nM (active).
In the case of `CC(=O)[O-].[Tl+]`, the AC50 [9] is reported as 15400 nM (active).
With `Cn1nc(C(F)(F)F)c(CS(=O)(=O)C2=NOC(C)(C)C2)c1OC(F)F` the AC50 [9] was 31300 nM (active).
With `CC1(C)C(C=C(Cl)Cl)C1C(=O)O[C@H](C#N)c1cccc(Oc2ccccc2)c1` (stereo partly specified) the AC50 [9] was 10100 nM (active).
